# Measurements: PubChem BioAssay (Tox21)
# Results filed as inconclusive are left out. Unmarked numbers belong to inactive results. Calls come from the whole dose curve; as a rule, active = well fitted cell-killing curve with a large enough effect in the repeat runs; inconclusive = weak or mixed curves, or effect the other way; inactive = flat fitted curve, though single readings scatter. Non-standard residues stand in square brackets, D forms with d. Residues, ends and D or L forms follow the SMILES beside them. *: point of attachment. Sta = CC(C)C[C@H](N)[C@@H](O)CC(=O)O; Isovaleryl = CC(C)CC(=O)*
# Test: qHTS assay to identify small molecule agonists of the TGF-beta/Smad signaling pathway - cell viability counter screen (AID 1346829); note: top concentration of the series differs between compounds; nearly all actives have a fitted effect of over 45% in size
# Details: SBE-bla HEK293T viability, CellTiter-Glo luminescence, 5 h; series mostly up to 76.8 µM; activity change, negative = cytotoxicity: at the top concentration
# Text: National Center for Advancing Translational Sciences [NCATS]
# NIH Chemical Genomics Center [NCGC]
# U.S. Environmental Protection Agency [EPA]
# National Institutes of Environmental Health Sciences [NIEHS]
# National Toxicology Program [NTP]
# U.S. Food and Drug Administration [FDA]
# Transforming growth factor beta (TGF-beta) superfamily consists of a large number of structurally related dimeric proteins that act as hormones or local mediators in regulating a wide range of biological functions. This superfamily includes TGF-betas themselves, the bone morphogenetic proteins (BMPs) and the activins. These ligands induce oligomerization of serine/threonine receptor kinases and phosphorylate the cytoplasmic signaling molecules of Smad protein family. CellSensor SBE-bla HEK 293T cell line (Life Technologies, Carlsbad, CA), responsive to TGF-beta was used to screen Tox21 10K compound library for identification of agonists/antagonists of the Smad signaling pathway. This cell line contains a beta-lactamase reporter gene under control of the Smad binding element (SBE) stably integrated into HEK 293T cells. Also cytotoxicity of the compounds was tested in parallel by measuring the cell viability using CellTiter-Glo assay system in the same wells.
# Tox21 Assay Protocol Summary:
# SBE-bla HEK 293T cells were dispensed at 4,000/well in 6 uL of assay medium into black wall/clear-bottom 1536-well plates using a Multidrop Combi (ThermoFisher Scientific, Waltham, MA) dispenser. After the assay plates were incubated at 37 C and 5% CO2 for an overnight, 23 nL of compounds dissolved in DMSO, positive controls or DMSO only was transferred to the assay plate by a Pintool station (Kalypsys, San Diego, CA). The assay plates were incubated at 37 C and 5% CO2 for 5 hr. One uL of LiveBLAzer B/G FRET substrate (Life Technologies) was added using a Flying Reagent Dispenser (FRD, Aurora Discovery, San Diego, CA) and the plates were incubated at room temperature for 2 hr. Fluorescence intensity (405 nm excitation, 460 nm and 530 nm emissions) was measured using an Envision plate reader (PerkinElmer, Shelton, CT). For cytotoxicity read, 4 uL of CellTiter-Glo reagent (Promega Corporation, Madison, WI) was added to each well of the assay plates using FRD. After 30min incubation at room temperature, the luminescence intensity was measured using ViewLux plate reader (PerkinElmer).
# % is set by controls: 0 for no effect and ±100 for the full control effect.
row,SMILES,"activity change, negative = cytotoxicity"
1,CCc1ccc(CC)cc1,1.17%
2,CC1(C)CC(N)CC(C)(C)N1,13.8%
3,NNC(=O)CCCCC(=O)NN,0.0238%
4,CCCCc1ccc(Cl)cc1,-6.95%
5,Cc1ccccc1C#N,-15.3%
6,Cc1cc(C)c(N)c(Cl)c1,-5.29%
7,CN(C)CCc1c[nH]c2ccc(C[C@H]3COC(=O)N3)cc12,9.61% [at 35.3 µM]
8,CCCOc1ccc(C(=O)OCCN(CC)CC)cc1N,-3.28% [at 35.3 µM]
9,CN(C)c1ccncc1,-8.93%
10,CCCCNCC,-2.33%
11,CCCCCCC(=O)c1ccccc1,-7.96%
12,CCCCCCCCCCCCCCCCN(C)C,16.2% [at 6.97 µM]
13,NS(=O)(=O)c1cc2c(cc1C(F)(F)F)NCNS2(=O)=O,1.13% [at 35.3 µM]
14,CC[N+](C)(CC)CC,-3.53%
15,N=C(N)N1CCc2ccccc2C1,-4.14% [at 6.97 µM]
16,CC(C)CC(=O)N[C@H](C(=O)N[C@H](C(=O)N[C@@H](CC(C)C)[C@@H](O)CC(=O)N[C@@H](C)C(=O)N[C@@H](CC(C)C)[C@@H](O)CC(=O)O)C(C)C)C(C)C (Isovaleryl-VV[Sta]A[Sta]-OH),-0.113% [at 35.3 µM]
17,CC/C=C/CCCCCCCCCCOC(C)=O,-4.52%
18,Cc1ccc(OC(=O)CC(C)C)cc1,1.56%
19,Cc1ccc(S(=O)(=O)NC(=O)NN2CC3CCCC3C2)cc1 (stereo not given),-0.64% [at 35.3 µM]
20,CN(C)c1cc(NC(=O)CNC(C)(C)C)c(O)c2c1C[C@H]1C[C@H]3[C@H](N(C)C)C(=O)C(C(N)=O)=C(O)[C@@]3(O)C(=O)C1=C2O,-20.7% [at 35.3 µM]

row,SMILES,"activity change, negative = cytotoxicity"
1,CCCCN1C(=O)c2ccccc2C1=O,-13.5%
2,Cc1ccc2ccccc2n1,-0.138%
3,CC(C)(C)OC(=O)c1ccccc1C(=O)O,-1.88%
4,CC(=O)Oc1ccc(C(C)=O)cc1,17.6%
5,Cc1nnc(C(=O)NC(C)(C)c2nc(C(=O)NCc3ccc(F)cc3)c(O)c(=O)n2C)o1,-9.19% [at 35.3 µM]
6,CC(C)(C)OC=O,1.53%
7,CO/N=C(\C(=O)O)c1csc(NC(=O)CCl)n1,-2.44% [at 35.3 µM]
8,Clc1cc(Cl)c(Cl)c(Cl)c1Cl,-2.29%
9,CC/C=C\CCCCCCCCCCOC(C)=O,5.11%
10,C=CCCCCCCCCCCCCCC,9.91% [at 15.8 µM]
11,CCCCC(CC)CCC(CC(C)C)OS(=O)(=O)O (stereo not given),-1.71%
12,CC1(C)S[C@@H]2[C@H](NC(=O)Cc3ccccc3)C(=O)N2[C@H]1C(=O)O (tested in a mixture with another compound),2.57% [at 35.3 µM]
13,C=CC(C)(CCC=C(C)C)OC(=O)C(C)C (stereo not given),0.531%
14,COc1cc(NS(=O)(=O)c2ccc(N)cc2)ncn1,-12.2% [at 35.3 µM]
15,O=c1[nH]c(=O)c2cn[nH]c2[nH]1,1.21%
16,C=COCCCCO,-5.35%
17,Cc1ccc(NC(N)=O)cc1,3.96%
18,C=CCON/C(CCC)=C1\C(=O)CC(C)(C)C(C(=O)OC)=C1O,5.45%
19,CC(C)(C)c1ccc(C(=O)CCCCl)cc1,-4.57% [at 35.3 µM]
20,C/C=C/C(=O)CCCC,0.214%
